# The panel holds about 83,000 compounds, 20% with a hit somewhere; the sample as a whole holds those more often.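 Testing used 96-well plates and a 48-hour single-concentration exposure. Example: -40 means 40% of the starting cells died.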 Unmarked numbers belong to inactive results. Active and inactive are the calls of the source. How the source made its calls: active means growth percent below 10; inactive means the rest.
# Legend:
# Assay in all cases: NCI-60 one-dose screen, 48 h (100 = growth as untreated, 0 = no growth, -100 = all killed)
# Conditions in all cases: 10 µM unless noted
# HCT-15 colon = system: HCT-15 colon
# HT29 colon = system: HT29 colon
# SNB-75 CNS = system: SNB-75 CNS
# SNB-19 CNS = system: SNB-19 CNS
# U251 CNS = system: U251 CNS
# PC-3 prostate = system: PC-3 prostate
# SK-MEL-5 melanoma = system: SK-MEL-5 melanoma
# UACC-62 melanoma = system: UACC-62 melanoma
# LOX IMVI melanoma = system: LOX IMVI melanoma
# SK-MEL-28 melanoma = system: SK-MEL-28 melanoma
# SK-MEL-2 melanoma = system: SK-MEL-2 melanoma
# EKVX NSCLC = system: EKVX NSCLC
# SN12C renal = system: SN12C renal
# UO-31 renal = system: UO-31 renal
# TK-10 renal = system: TK-10 renal
# ACHN renal = system: ACHN renal
# CAKI-1 renal = system: CAKI-1 renal
# A498 renal = system: A498 renal
# CCRF-CEM leukemia = system: CCRF-CEM leukemia
# MOLT-4 leukemia = system: MOLT-4 leukemia
Structure (SMILES),growth (HCT-15 colon),growth (HT29 colon),growth (SNB-75 CNS),growth (SNB-19 CNS),growth (U251 CNS),growth (PC-3 prostate),growth (SK-MEL-5 melanoma),growth (UACC-62 melanoma),growth (LOX IMVI melanoma),growth (SK-MEL-28 melanoma),growth (SK-MEL-2 melanoma),growth (EKVX NSCLC) [%],growth (SN12C renal),growth (UO-31 renal),growth (TK-10 renal),growth (ACHN renal),growth (CAKI-1 renal),growth (A498 renal),growth (CCRF-CEM leukemia),growth (MOLT-4 leukemia)
O=c1ccc2cc3ccccc3cc2[nH]1,109%,101%,82.2%,104%,95.5%,105%,80.8%,66.4%,102%,124%,97.5%,28.1,94.4%,76.4%,119%,108%,78.4%,97.9%,-72.7% (active),87.3%
COc1ccc2nc3cc(Cl)ccc3c(NCCNCC(O)CO)c2c1 (stereo not given),73.4%,6.37% (active),42.1%,35.7%,17.3%,21.4%,35.3%,11%,-55.2% (active),30.8%,27.9%,42,5.37% (active),48.9%,32.3%,26.8%,71.9%,8.45% (active),25%,12.7%
COc1ccc(C(=O)/C=C/c2cc3ccccc3[nH]c2=O)cc1,46.4%,6.09% (active),2% (active),70.5%,31.7%,32.3%,72.5%,67.7%,10.2%,88.2%,55.1%,79,45%,24.9%,24.7%,57.9%,42.8%,47.4%,19.5%,32.5%
CC/C=C\C[C@H](O)C/C=C1/C(=O)C=C[C@@H]1C/C=C\CCCC(N)=O,-36.8% (active),-1.88% (active),69.3%,26.9%,0.507% (active),19.6%,-94.8% (active),-45.8% (active),-56.2% (active),-14.5% (active),13.9%,23.6,-4.37% (active),-70.8% (active),-13% (active),-82.2% (active),11.3%,54.6%,-4.33% (active),-13% (active)
CCCCCCCCCC(=O)Oc1ccc(/C(=C(/C)c2ccccc2)c2ccc(OCCN3CCCC3)cc2)cc1,-13.4% (active),-35.5% (active),-11.6% (active),6.86% (active),-34.3% (active),15.8%,-98.5% (active),-69% (active),-72.1% (active),-77.9% (active),-31.5% (active),44.1,44.8%,7.66% (active),43%,35.2%,1.34% (active),1.68% (active),13.1%,2.39% (active)
COc1cc(NCCCCN=C(N)N)c2ncccc2c1,99.9%,79.6%,48.6%,81.2%,48.7%,79.1%,89.2%,87.9%,101%,98.9%,27.3%,65.2,-14.5% (active),90.3%,70.9%,93.6%,98.2%,74.5%,90.7%,67.5%
COc1cnc2c(c1)C(=O)c1c-2n(CCCBr)c(=O)c2cc([N+](=O)[O-])ccc12,20.7%,0.984% (active),13.5%,22.3%,-22.4% (active),4.1% (active),-82.6% (active),-62.3% (active),-54.2% (active),16.3%,6.39% (active),34.2,-15.3% (active),-10.8% (active),36.5%,3.87% (active),2.8% (active),-29.8% (active),8.19% (active),7.84% (active)
CN1CCOCCOCCOc2ccccc2NC(=O)c2nc(cnc2N)-c2ccc(cc2)S1(=O)=O,1.6% (active),9.23% (active),52.1%,82.5%,54.6%,53.5%,60.5%,54.3%,30.1%,58.6%,49.8%,80.4,64.7%,42.1%,43.7%,8.87% (active),53.7%,29.3%,2.07% (active),0.82% (active)
Cc1ccccc1CCO,99.8%,76.4%,102%,108%,98.6%,97.6%,102%,108%,103%,99.9%,86.3%,105,107%,88.8%,82.4%,98.4%,100%,96.5%,116%,111%
C[C@]12C[C@@H](c3ccoc3)OC(=O)[C@@H]1CC[C@]1(C)[C@@H]2CC[C@@H](O)[C@]1(C)O,85.4%,68.3%,62.3%,76.5%,66.5%,60.5%,76.2%,76.1%,70.5%,94.1%,74.7%,57.5,64.1%,75.5%,65%,76.1%,88.2%,19.8%,69.3%,67.3%
CCOC(=O)c1c2c(n3ccc(NC(=O)CCN4CCCCC4)cc13)C(=O)c1ncccc1C2=O,-62.9% (active),-61.5% (active),23.9%,-42.7% (active),-86.3% (active),47.3%,-83.6% (active),-50.6% (active),-63.9% (active),-64.7% (active),52.1%,67.9,30.2%,10.3%,54%,-52.5% (active),16.9%,58.5%,-22.9% (active),-25.9% (active)
COc1cnc2c(c1)C(=O)c1c-2n(CCCN2CCCC2)c(=O)c2cc([N+](=O)[O-])ccc12,20.3%,-59.4% (active),-3.27% (active),19.8%,-64.8% (active),15.6%,-96.8% (active),-67.5% (active),-82.3% (active),29.3%,13.8%,21.7,8.36% (active),-96.3% (active),13.2%,-91.2% (active),-13.6% (active),-97.9% (active),-16.1% (active),1.49% (active)
Cn1c(=O)c2c(ncn2CC[N+](C)(C)C)n(C)c1=O,112%,93.8%,90.9%,101%,101%,94.5%,102%,86.9%,99.6%,106%,99.7%,94.6,103%,91.7%,91.8%,110%,102%,115%,109%,104%
O=C(C[C@@H](C(=O)NCc1cccc(C(F)(F)F)c1)N1C(=O)[C@@H](N2C(=O)OC[C@@H]2c2ccccc2)[C@H]1/C=C/c1ccccc1)NC1CCN(Cc2ccccc2)CC1,61.1%,2.51% (active),71.7%,84.6%,70.9%,54.4%,43.1%,73.3%,23.9%,81.5%,49.6%,82.3,82.2%,64.3%,61%,96.2%,85.2%,49.8%,21%,-5.43% (active)
ClC1=C2NC=NC2n2c(nnc2-c2ccc(Cl)cc2)N1 (stereo not given),96.4%,91.5%,107%,92.7%,89.6%,89.9%,96.9%,92.1%,108%,102%,95.8%,105,94.5%,92%,122%,109%,98.8%,73.1%,99.9%,99.6%

# From PubChem BioAssay (NCI)
